Sampled rows, rich in hits. Any-hit rate of the full collection: about 1.3%.
TrxR1 inh: qHTS Assay for Inhibitors of Mammalian Selenoprotein Thioredoxin Reductase 1 (TrxR1): qHTS | Thioredoxin reductase 1, cytoplasmic (Rattus norvegicus), O89049 | recombinant rTrxR1, NADPH fluorescence consumption, selenite substrate | hit rate 1% among 390,000 | Potency, µM (series often up to 114 µM), for inactives: top-dose activity change, negative = inhibition, hits mostly inhibitors; further: nearly all actives have a fitted effect of over 65% in size
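Rat TrxR1 (90 nM in the dispensed reagent) was pre-reduced with 400 uM NADPH for 5 min at room temperature, then incubated with compound for 15 min. After 400 uM selenite was added, NADPH fluorescence (Ex 340/Em 450 nm) was followed for 8 min.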
TrxR1 substrate: qHTS Assay for Substrates of Mammalian Selenoprotein Thioredoxin Reductase 1 (TrxR1): qHTS; Potency, µM (doses to about 114 µM), inactives show at the highest dose activity change, negative = substrate turnover; purified TrxR1 substrate turnover, NADPH consumption readout; hit rate 0.01% among 390,000; Thioredoxin reductase 1, cytoplasmic (Rattus norvegicus), O89049; AID 588456, 2011; further: nearly all actives have a fitted effect of over 50% in size
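Rat TrxR1, dispensed at 90 nM, was prereduced with 400 uM NADPH (final) for 5 min at ~22 deg C, then incubated with compound 15 min before 400 uM selenite. A first-read NADPH fluorescence drop versus no-compound background flagged substrates.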
Apoferritin bind: qHTS Assay for Identification of Novel General Anesthetics. Ferritin light chain (Equus caballus), P02791. apoferritin/1-aminoanthracene competitive binding, fluorescence. Potency, µM (titrated, usually from 77.5 µM), for inactives: at the highest dose activity change, negative = displacement, most hits filed as inhibitors. hit rate 0.074% among 350,000; further: nearly all actives have a fitted effect of over 20% in size
Target sequence (P02791 2-175 limits assumed): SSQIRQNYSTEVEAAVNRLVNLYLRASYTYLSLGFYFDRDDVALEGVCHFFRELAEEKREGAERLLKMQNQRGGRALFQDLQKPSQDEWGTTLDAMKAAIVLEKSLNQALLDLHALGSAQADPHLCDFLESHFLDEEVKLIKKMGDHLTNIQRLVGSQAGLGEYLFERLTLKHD
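Horse-spleen apoferritin (10 uM) was mixed with 50% saturated 1-aminoanthracene in PBS, exposed to compounds for 10 min at room temperature, and read for fluorescence (ex 380 nm, em 535 nm). Competitive displacement was fitted with a four-parameter Hill equation.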
GALK inh: qHTS Assay for Inhibitors of Human Galactokinase (GALK); P51570; Purified GALK, Kinase-Glo residual ATP luminescence; Potency, µM (doses to about 57.5 µM), for the others: top-dose activity change, negative = inhibition, actives largely listed as inhibitors; hit rate 0.007% among 270,000; AID 1868, 2009
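Human GALK (5 nM) with 35 uM ATP and 100 uM galactose in 20 mM HEPES pH 8.0, 5 mM MgCl2, 60 mM NaCl, 1 mM DTT, 0.01% BSA. After 1 h at room temperature, leftover ATP was read by Kinase-Glo Plus luminescence.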
IDH1 R132H inh: qHTS for Inhibitors of mutant isocitrate dehydrogenase 1 (IDH1): qHTS; IDH1-R132H enzyme, NADPH consumption, diaphorase/resazurin fluorescence; Potency, µM (titrated, usually from 76.6 µM), for inactives: at the highest dose activity change, negative = inhibition, most hits filed as inhibitors; hit rate 0.093% among 390,000; AID 602179, 2012; further: nearly all actives have a fitted effect of over 65% in size
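IDH1-R132H (0.5 ug/mL) preincubated 30 min with compound, then NADPH (0.016 mM) and alpha-KG (2 mM) added; 80 min at RT, pH 7.5. Remaining NADPH coupled via diaphorase/resazurin to fluorescence (540/590 nm); concentration-response curves normalized to no-enzyme control.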
PKM2 activator: qHTS Assay for Activators of Human Muscle isoform 2 Pyruvate Kinase | purified PKM2, Kinase-Glo ATP luminescence, activation; response scale: 0% is enzyme alone, no compound | Potency, µM (top dose mostly 57.5 µM), without a hit: top-dose activation, actives largely listed as activators | hit rate 0.34% among 260,000 | AID 1631, 2009; further: nearly all actives have a fitted effect of over 55% in size
Target sequence (P14618 whole entry, looked up, canonical isoform): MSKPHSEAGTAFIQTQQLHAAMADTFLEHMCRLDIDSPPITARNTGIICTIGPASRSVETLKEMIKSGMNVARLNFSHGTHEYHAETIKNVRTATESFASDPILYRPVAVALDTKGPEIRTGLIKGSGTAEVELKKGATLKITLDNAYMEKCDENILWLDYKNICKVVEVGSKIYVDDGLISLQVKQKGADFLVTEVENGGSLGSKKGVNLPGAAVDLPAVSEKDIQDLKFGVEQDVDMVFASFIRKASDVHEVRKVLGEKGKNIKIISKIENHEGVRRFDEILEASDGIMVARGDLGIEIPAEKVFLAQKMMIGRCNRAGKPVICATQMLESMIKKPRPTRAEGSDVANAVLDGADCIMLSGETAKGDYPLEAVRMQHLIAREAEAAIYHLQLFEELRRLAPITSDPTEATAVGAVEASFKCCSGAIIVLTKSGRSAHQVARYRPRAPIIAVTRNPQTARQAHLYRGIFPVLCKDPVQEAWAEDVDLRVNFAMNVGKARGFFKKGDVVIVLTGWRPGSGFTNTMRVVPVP
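hPK-M2, >95% pure; 0.1 mM ADP / 0.5 mM PEP final; imidazole pH7.2 buffer w/ 7 mM MgCl2, 50 mM KCl; 1 h RT; Kinase-Glo lum. Intermediate enzyme activity for dual inhibitor/activator qHTS.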
* hit, by the source's call; ? = inconclusive; . = no result given; [ ] = dose if it differs, or a comment. The call rests on the fitted dose curve; in most records, active means well fitted curve in the direction sought with a large enough effect; inconclusive means small, poorly fitted or top-dose-only effect, or another doubt; inactive means no such curve, though single readings can be large; an effect the other way counts as inactive or inconclusive. On the % scale 0 is the no-effect control and ±100 the full control effect; potency means the concentration at half of the fitted maximal effect.

SMILES	TrxR1 inh	TrxR1 substrate	Apoferritin bind	GALK inh	IDH1 R132H inh	PKM2 activator
Cc1nn(CCC(=O)Nc2ccccc2Br)c(=O)c2nn(-c3ccccc3)c(C)c12	29%[57.1 µM]	7%[57.1 µM]	-15%	.	-12%	.
CCN(CC)c1ccc(NC(=O)C2CCN(S(=O)(=O)c3c(C)noc3/C=C/c3ccccc3F)CC2)c(C)c1	12%[57.1 µM]	-5%[57.1 µM]	2%	.	-8%	.
CC1CCN(C(=O)CSc2nc3ncccc3[nH]2)CC1	8%	-7%	-11%	5%	-6%	.
COC(=O)c1ccc(/C=C/C(=O)OCC(=O)Nc2ncc(Cl)cc2Cl)cc1	-2%	-2%	.	.	6%	.
CSc1ccc(CCNC(=O)c2cc3c(-c4ccccc4F)nn(C)c3s2)cc1	28%	4%	54%	.	-9%	.
CC(C)Cc1ccc(S(=O)(=O)N2CCC(c3ccncc3)CC2)cc1	16%[57.1 µM]	4%[57.1 µM]	-18%	.	-2%	.
CCc1ccc(-n2c(SCc3cccc(F)c3)nc3[nH]ncc3c2=O)cc1	2%[57.1 µM]	-11%[57.1 µM]	-16%	.	-4%	.
CC(=O)c1ccc(NC(=O)CSc2nnc(-c3ccco3)c(-c3ccco3)n2)cc1	7.1µM*	-3%[57.1 µM]	-11%	4%	4%	?
CCc1cnc2ccccc2c1/C=C/c1ccc(N(C)C)cc1	-13%	-7%	.	.	.	.
CCN(CC)S(=O)(=O)c1ccc(NC(=O)c2nn(C)c3c2CSc2ccccc2-3)cc1	24%	0%	0%	.	0%	.
CC(=O)/C=C1\C(=O)N(C)c2ccccc21	30µM*	20%[57.1 µM]	.	.	.	.
COC(=O)c1ccc(CCc2cc(O)ccc2O)cc1	56µM*	-15%	.	.	3%	.
C[C@@H]1[C@H](c2ccccc2)OCCS(=O)(=O)N1Cc1ccc(F)cc1	8%	-1%	.	.	.	.
CC(C)CCn1nnnc1C(c1ccccc1)N1CCN(C)CC1 (configuration not stated)	-11%	-7%	-17%	-3%	-1%	-2%
O=c1cc(CSc2nnnn2-c2ccccc2)nc2sccn12	18%[57.1 µM]	-3%	-8%	-3%	2%	?
Cc1ccc2c(c1)c1ncnc(N3CCOCC3)c1n2C	-10%	376%	172%	0%	2%	1%
O=C(NC(=S)Nc1nc(-c2cccc([N+](=O)[O-])c2)cs1)c1ccccc1Cl	13%[57.1 µM]	2%[57.1 µM]	-3%	-1%	12%	-2%
O=C(Nc1ccc(S(=O)(=O)N2CCCCCC2)cc1)c1[nH]ncc1[N+](=O)[O-]	.	.	13µM*	-3%	.	-5%
O=C(CSc1nnc(-c2ccc(O)cc2)o1)Nc1cccc(O)c1	-3%[57.1 µM]	0%[57.1 µM]	-12%	-2%	5%	7.9µM*
COc1ccc(C)cc1S(=O)(=O)NCC(c1cccnc1)N1CCc2ccccc2C1 (configuration not stated)	29%	1%	-1%	4%	-1%	11µM*
COc1ccc(C)cc1NC(=O)c1noc2c1CSc1ccccc1-2	14%	8%	-12%	.	-7%	.
Nc1ccc(-c2nc3ccc(N)cc3o2)cc1	79µM*	846%	660%	3%	9%	-20%
CC(c1ccccc1)N(CCC(c1ccccc1)C1CCOC(C)(C)C1)C(=O)c1ccco1 (configuration not stated)	?	-9%	6%	0%	?	-16%
COc1ccc2nc(Cl)c(C3CC(c4ccco4)=NN3C(=O)CCCC(=O)O)cc2c1 (configuration not stated)	40µM*	4%	-8%	-2%	-1%	22µM*
CC1=C(C#N)c2nc(N)c(C#N)c(C)c2/C1=C\c1ccc(OCC(=O)O)c(Cl)c1	50µM*	10%	0%	-13%	?	21%
SMILES	TrxR1 inh	TrxR1 substrate	Apoferritin bind	GALK inh	IDH1 R132H inh	PKM2 activator
CCOC(=O)COc1ccc2c(=O)c(-c3ccc(OC)c(OC)c3)c(C(=O)OCC)oc2c1	6%	-5%	-13%	0%	12%	-5%
O=C(Nc1cccc(F)c1)/C(=C/c1ccco1)NC(=O)c1ccco1	45µM*	-17%	-18%	-11%	0%	10%
O=C(c1cccs1)N(Cc1ccco1)Cc1cc2ccccc2[nH]c1=O	-8%	4%	-22%	0%	0%	22µM*
COc1ccc(-c2cc(C(C)=O)c(C)n2CCC(=O)Nc2cc(Cl)ccc2C)cc1	-2%[57.1 µM]	-6%[57.1 µM]	5%	.	-1%	.
CC(C)CCNC(=O)CCS(=O)(=O)c1cccc2nonc12	56µM*	-3%	-8%	-2%	2%	-3%
CCCCC1=CC2=C(c3ccco3)C(=O)C(C)(OC(=O)c3ccc(OC)cc3)C(=O)C2=CN1CC(C)C (configuration not stated)	45µM*	4%	-2%	-1%	7%	?
CCN1CCN(c2ncnc3c2nnn3Cc2ccccc2)CC1	-6%	-5%	-21%	0%	1%	3%
Cn1c(/C=C/c2ccccc2)nc2ccccc2c1=O	-13%	-3%	-12%	.	9%	.
CN1C/C(=C/c2cccnc2)C(=O)/C(=C/c2cccnc2)C1	10µM*	-11%	-2%	-2%	5%	-19%
CC(C)=CC(=O)OCC(=O)Nc1nc(C)c(Cl)cc1Cl	29%	10%	-19%	2%	3%	0%
COc1cc(CNCCNC(=O)c2nonc2N)ccc1OCc1ccc(Cl)cc1	8%[57.1 µM]	3%[57.1 µM]	13µM*	-2%	0%	2%
COc1ccc(S(=O)(=O)N2CCN(c3ccc(Cl)c(Cl)c3)CC2)c2ccccc12	7%	6%[11.4 µM]	-8%	.	-10%	.
COc1ccc(Nc2oc(COc3ccccc3OC)nc2C#N)cc1	45µM*	-7%	-11%	0%	1%	8%
CC(=O)c1ccc(C2CC34CNS(=O)(=O)C3CC2O4)cc1 (configuration not stated)	28µM*	-2%	-1%	.	.	.
CCOC(=O)/C=C/c1ccc2c(c1)S(=O)(=O)N(C1CCCC1)[C@H]2CC(=O)OCC	23%	-8%	.	.	.	.
CCC(=O)N1CCc2cc(S(=O)(=O)NCCC(=O)Nc3cccc(SC)c3)ccc21	-2%	-5%	-11%	.	10%	.
CC(C)S(=O)(=O)c1oc(-c2ccc(F)cc2)nc1S(=O)(=O)c1ccccc1	0.32µM*	11%	-17%	.	17%	.
O=C(Nc1ccccc1)[C@@H]1[C@@H]2C(=O)N(c3ccc(F)cc3)C(=O)[C@@H]2[C@H]2C=CC=NN21	14%[57.1 µM]	-6%[57.1 µM]	0%	1%	3%	8.9µM*

Screening results from PubChem.
